Reference: PubChem BioAssay (NCATS)
Inconclusive results are not listed. Calls of active or inactive are those of the source. Unless noted, the call rests on the fitted dose curve.

Assays:
[1] = qHTS for Inhibitors of the Functional Ribonucleoprotein Complex (vRNP) of Lassa (LASV) Arenavirus: LASV Primary Screen - GLuc reporter signal (AID 1347082; calls by dose curve; tested in HEK293 reporter line; further: nearly all actives have a fitted effect of over 60% in size)
[2] = qHTS for Inhibitors of the Functional Ribonucleoprotein Complex (vRNP) of Lassa (LASV) Arenavirus: Viability assay - alamar blue signal for LASV Primary Screen (AID 1347083; calls by dose curve; tested in HEK293 reporter line; further: nearly all actives have a fitted effect of over 80% in size)
[3] = qHTS for Inhibitors of the Functional Ribonucleoprotein Complex (vRNP) of Lymphocytic Choriomeningitis Arenaviruses (LCMV): Viability assay - alamar blue signal for LCMV Primary Screen (AID 1347085; calls by dose curve; tested in HEK293 reporter line; further: nearly all actives have a fitted effect of over 80% in size)
[4] = molecular target: Nucleoprotein (Lymphocytic choriomeningitis virus (strain Armstrong)) (UniProt P09992); test: qHTS for Inhibitors of the Functional Ribonucleoprotein Complex (vRNP) of Lymphocytic Choriomeningitis Arenaviruses (LCMV): LCMV Primary Screen - GLuc reporter signal (AID 1347086); further: nearly all actives have a fitted effect of over 70% in size
[5] = Primary qHTS for Huh7 cytotoxicity: counterscreen for inhibitors of MERS-S pseudotyped particle cell entry (AID 1479147); conditions: outcome: dose series up to 57.1 µM unless noted
[6] = Primary qHTS for inhibitors of MERS-S pseudo-typed particle cell entry (AID 1479149); further: potency means the concentration at half of the fitted maximal effect; nearly all actives have a fitted effect of over 60% in size
[7] = Primary qHTS for Vero E6 cytotoxicity: counterscreen for inhibitors of SARS-S pseudo-typed particle cell entry (AID 1479150); conditions: outcome: dose series up to 57.1 µM unless noted
[8] = Cytotoxicity counterscreen for inhibitors of SARS-CoV-2 cell entry (AID 1645845); further: nearly all actives have a fitted effect of over 50% in size
In short: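 After a 15 min room-temperature ATPLite 1step step, luminescence reflected ATP remaining in HEK293-ACE2 cells exposed to compound for 1 h plus 48 h at 37 C, with percent activity set by cell and no-cell controls.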

[9] = Primary qHTS to identify inhibitors of SARS-CoV-2 cell entry (AID 1645846); conditions: activity change, negative = inhibition: at 57.1 µM (top of the series) unless noted; further: potency means the concentration at half of the fitted maximal effect; nearly all actives have a fitted effect of over 45% in size
In short: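 Data are normalized to wells receiving SARS-CoV-2-S pseudoparticles and those given bald particles. Entry signal was luciferase luminescence in stable hACE2 Expi293F cells, 48 hr post-infection, after 1 hr compound pretreatment.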

[10] = VSVG counterscreen qHTS to identify inhibitors of SARS-CoV-2 cell entry (AID 1645847); further: potency means the concentration at half of the fitted maximal effect; nearly all actives have a fitted effect of over 65% in size
In short: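 Counterscreen using VSV-G (not spike) pseudotyped MLV particles on ACE2-expressing Expi293F cells after 1 h compound preincubation; infection ran 48 h at 37 °C. Data normalized to VSV-G PP and bald-PP wells.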

Measured: Potency

Sequence of Nucleoprotein (Lymphocytic choriomeningitis virus (strain Armstrong)) (P09992 whole entry, looked up): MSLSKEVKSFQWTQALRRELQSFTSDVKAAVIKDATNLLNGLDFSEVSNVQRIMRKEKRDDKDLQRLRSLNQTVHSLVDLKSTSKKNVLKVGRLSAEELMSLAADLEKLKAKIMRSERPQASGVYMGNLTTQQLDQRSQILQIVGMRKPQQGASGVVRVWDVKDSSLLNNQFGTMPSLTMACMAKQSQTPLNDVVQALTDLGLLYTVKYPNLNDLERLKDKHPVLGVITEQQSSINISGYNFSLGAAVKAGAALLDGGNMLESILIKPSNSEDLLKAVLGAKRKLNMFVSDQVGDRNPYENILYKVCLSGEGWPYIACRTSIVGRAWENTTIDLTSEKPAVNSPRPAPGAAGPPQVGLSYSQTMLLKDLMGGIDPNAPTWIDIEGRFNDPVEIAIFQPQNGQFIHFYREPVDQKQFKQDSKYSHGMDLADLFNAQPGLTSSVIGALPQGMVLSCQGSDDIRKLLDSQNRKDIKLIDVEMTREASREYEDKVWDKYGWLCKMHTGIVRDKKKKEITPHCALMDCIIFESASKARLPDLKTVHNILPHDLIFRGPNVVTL

CC(C)C(=O)Oc1ccc(CO)cc1[C@H](CCN(C(C)C)C(C)C)c1ccccc1
active: [6] 14.1 µM | [9] 14.1 µM | [10] 21.5 µM
inactive: all other assays above
